From PubChem BioAssay (NCATS)
Values without a mark were called inactive. Records with an inconclusive call do not appear. Active and inactive are the calls of the source. Calls follow the shape of the dose curve; as a rule, active = well fitted curve in the direction sought with a large enough effect; inconclusive = small, poorly fitted or top-dose-only effect, or another doubt; inactive = no such curve, though single readings can be large; an effect the other way counts as inactive or inconclusive.

The compounds below were run against Cytochrome P450 2C19 (Homo sapiens) (UniProt P33261) (assay: qHTS Assay for Inhibitors and Substrates of Cytochrome P450 2C19 (AID 899; also: nearly all actives have a fitted effect of over 60% in size; also: potency is read from the fitted curve at half-maximal effect; as to activity, negative = inhibition: % is scaled to controls: 0 for no effect and ±100 for the full control effect)). Conditions: recombinant CYP2C19, luciferin-H EGE luminescence; series mostly up to 57.1 µM; activity, negative = inhibition: at the top concentration.
Chain of Cytochrome P450 2C19 (Homo sapiens) (P33261 whole entry, looked up): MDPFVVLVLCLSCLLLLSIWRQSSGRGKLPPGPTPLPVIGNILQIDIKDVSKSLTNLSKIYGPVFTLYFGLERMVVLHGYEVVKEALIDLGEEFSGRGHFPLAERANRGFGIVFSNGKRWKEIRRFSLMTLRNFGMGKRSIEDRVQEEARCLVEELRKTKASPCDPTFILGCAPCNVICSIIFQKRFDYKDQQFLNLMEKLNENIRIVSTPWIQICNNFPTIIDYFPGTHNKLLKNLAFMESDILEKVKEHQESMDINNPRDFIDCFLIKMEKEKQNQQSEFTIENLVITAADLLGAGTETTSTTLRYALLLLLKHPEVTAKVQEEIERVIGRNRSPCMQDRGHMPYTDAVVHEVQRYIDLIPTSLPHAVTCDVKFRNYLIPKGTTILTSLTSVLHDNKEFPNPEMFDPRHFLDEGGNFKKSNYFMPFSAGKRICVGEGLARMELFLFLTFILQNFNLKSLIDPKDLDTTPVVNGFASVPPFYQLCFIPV
In short: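 In 50mM KPO4, the reaction held 5nM enzyme and KM-level (10uM) Luciferin-H EGE; it ran 60 min at 37C after NADPH regeneration and a 10 min compound preincubation. Luminescence values were scaled to 57uM ketoconazole as complete inhibition.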
`Cc1ccc(C(=O)O[C@@H](C(=O)O)[C@@H](OC(=O)c2ccc(C)cc2)C(=O)O)cc1` (tested in a mixture with another compound) was tested, and the “activity, negative = inhibition” value was 95.9%. In the case of `O=NN(Cc1ccc(Cl)cc1)[C@@H](C(=O)O)c1ccccc1`, the Potency is reported as 398 nM (active). `C=C(Br)CN(C)CC(=C)Br` gave an activity, negative = inhibition of 46.7% [at 11.4 µM]. Work on `C[C@@]12CC[C@H]3[C@H](CC=C4C[C@@H](O)CC[C@@]43C)[C@@H]1CC[C@@H]2N(CCO)CCO` yielded an activity, negative = inhibition of 79.2% [at 11.4 µM]. With `N[C@H](CCC(=O)N[C@H](CSN=O)C(=O)NCC(=O)O)C(=O)O` the Potency was 1580 nM (active). With `C[C@H](CCC(=O)O)[C@H]1CC[C@]2(C)[C@@H]3C(=O)C[C@H]4C(C)(C)[C@@H](O)CC[C@]4(C)[C@H]3C(=O)C[C@@]12C` the activity, negative = inhibition was 60.6% [at 11.4 µM]. `O=c1c2ccccc2c2ccccc2c(=O)n1-c1cc2c3ccccc3ccc2c2ccccc12` was tested, and the Potency was 158 nM (active). With `C[C@@H]1OC=C2[C@@H](O)[C@H]3O[C@H]3C(=O)[C@@]23[C@H]1[C@H]1C2=C([C@@H](O)[C@H]4O[C@@H]4C2=O)[C@@H]3O[C@@H]1C` the activity, negative = inhibition was 53.9% [at 11.4 µM].

The compounds below were run against Alpha-galactosidase (Coffea arabica) (UniProt Q42656) (assay: Counterscreen for Glucocerebrosidase Inhibitors: qHTS Assay for Coffee Bean alpha-Galactosidase at pH 4.5 (AID 957;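 also: plate controls were enzyme alone for no effect and no enzyme for full effect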)). Conditions: purified coffee bean alpha-galactosidase, fluorogenic substrate; series mostly up to 76.9 µM; activity change, negative = inhibition: at the top concentration.
Chain of Alpha-galactosidase (Coffea arabica) (Q42656 whole entry, looked up): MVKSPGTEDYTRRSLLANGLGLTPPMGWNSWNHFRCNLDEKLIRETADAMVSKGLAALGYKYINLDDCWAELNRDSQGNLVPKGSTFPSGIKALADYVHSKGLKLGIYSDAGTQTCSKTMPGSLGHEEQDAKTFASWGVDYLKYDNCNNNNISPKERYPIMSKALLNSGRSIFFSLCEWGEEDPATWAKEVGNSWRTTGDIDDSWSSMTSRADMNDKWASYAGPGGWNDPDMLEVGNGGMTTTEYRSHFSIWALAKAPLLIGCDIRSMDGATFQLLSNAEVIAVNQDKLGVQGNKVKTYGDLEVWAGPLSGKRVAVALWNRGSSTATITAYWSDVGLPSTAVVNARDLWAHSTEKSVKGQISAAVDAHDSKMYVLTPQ
In short: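 Coffee bean alpha-galactosidase 2 nM, substrate 4-MU-alpha-Gal 80 uM, pH 4.5 citrate/Tween-20, 20 min RT. Cpd titration 0.7 nM–77 uM. Stop pH 10, fluorescence 365/440 nm; Hill-equation AC50.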
For `Cc1ccc(C(=O)O[C@@H](C(=O)O)[C@@H](OC(=O)c2ccc(C)cc2)C(=O)O)cc1` (tested in a mixture with another compound), the “activity change, negative = inhibition” value was 0.179%. With `CSC(N)=NCCC[C@@H](N)C(=O)O` the “activity change, negative = inhibition” value was -0.48%. For `N[C@H](CCCC(=O)O)C(=O)O`, the “activity change, negative = inhibition” value was -0.941%. In the case of `C[C@@H](Cc1ccccc1)Nc1ncnc2c1ncn2[C@@H]1O[C@@H](CO)[C@H](O)[C@@H]1O`, the “activity change, negative = inhibition” value is reported as -6.51%. In the case of `N[C@H](C(=O)N[C@@H]1C(=O)N2C(C(=O)O)=C(Cl)CS[C@@H]12)c1ccccc1`, the “activity change, negative = inhibition” value is reported as -2.31%. With `C=C[C@H](N)CCC(=O)O` the “activity change, negative = inhibition” value was -1.09%. In the case of `CN=C(NC#N)Nc1ccc(C2=NNC(=O)C[C@@H]2C)cc1`, the “activity change, negative = inhibition” value is reported as 0.312%. For `C[C@@H]1O[C@@H](n2cc(F)c(=O)[nH]c2=O)[C@H](O)[C@@H]1O`, the “activity change, negative = inhibition” value was 2.5%. `O=C(O)CCCC[C@H]1CCSS1` was tested, and the “activity change, negative = inhibition” value was -2.6%. For `CCNC(=O)[C@@H]1O[C@@H](n2cnc3c(N)nc(NCCc4ccc(CCC(=O)O)cc4)nc32)[C@H](O)[C@@H]1O`, the “activity change, negative = inhibition” value was 3.77%. `CCN(CC)CCC[C@H](C)Nc1ccnc2cc(Cl)ccc12` was tested, and the “activity change, negative = inhibition” value was -0.139%. With `C[C@@H](CN1CCC(Cc2ccccc2)CC1)[C@H](O)c1ccc(O)cc1` the “activity change, negative = inhibition” value was -0.625%. For `CC[C@@H]1CN2CCc3cc(OC)c(OC)cc3[C@H]2C[C@@H]1C[C@@H]1NCCc2cc(OC)c(OC)cc21`, the “activity change, negative = inhibition” value was -1%. With `CC(=O)O[C@@H]1[C@H]([N+]2(C)CCCCC2)C[C@@H]2[C@@H]3CC[C@@H]4C[C@@H](OC(C)=O)[C@H]([N+]5(C)CCCCC5)C[C@@]4(C)[C@H]3CC[C@]21C` the “activity change, negative = inhibition” value was -0.915%. In the case of `Nc1nc2c(nc(Br)n2[C@@H]2O[C@H]3COP(=O)(O)O[C@@H]3[C@H]2O)c(=O)[nH]1`, the “activity change, negative = inhibition” value is reported as -1.33%. `COc1ccc2c(c1)CCC1C2CC[C@]2(C)[C@H](NCCCCCCN3C(=O)C=CC3=O)CC[C@@H]12` (stereo not given in full) was tested, and the “activity change, negative = inhibition” value was 2.09%. In the case of `CCCN(CCC)C(=O)[C@@H](CCC(=O)O)NC(=O)c1ccccc1`, the “activity change, negative = inhibition” value is reported as -0.453%. `O=C1O/C(=C\Br)CC[C@@H]1c1cccc2ccccc12` was tested, and the “activity change, negative = inhibition” value was -0.716%. In the case of `CC1=C(\C=C/C(C)=C/C=C\C(C)=C\C(=O)O)C(C)(C)CCC1`, the outcome is reported as “inactive”. With `COc1cc([C@H](O)CO)ccc1O` the “activity change, negative = inhibition” value was -1.11%. With `O=C(/C=C\c1ccc(O)cc1)c1ccc(O)cc1O` the “activity change, negative = inhibition” value was -10.9%. For `C[C@@H](/C=C\c1cccc(Oc2ccc(F)cc2)c1)N(O)C(N)=O`, the “activity change, negative = inhibition” value was -4.6%. In the case of `CN1[C@@H]2CC(OC(=O)[C@@H](CO)c3ccccc3)C[C@H]1[C@H]1O[C@H]12` (stereo not given in full), the “activity change, negative = inhibition” value is reported as 0.221%. For `CCCN[C@@H](C)C(=O)Nc1ccccc1C`, the “activity change, negative = inhibition” value was -1.93%. `c1ccc2c(c1)CCC[C@H]2C1=NCCN1` was tested, and the “activity change, negative = inhibition” value was -0.0753%. For `CCN(CC)CCC[C@H](C)Nc1c2ccc(Cl)cc2nc2ccc(OC)cc12`, the “activity change, negative = inhibition” value was 0.102%. For `Oc1ccc([C@@H]2CNCCc3c2cc(O)c(O)c3Cl)cc1`, the “activity change, negative = inhibition” value was -2.26%. `N[C@H](CCC(=O)N[C@H](CSN=O)C(=O)NCC(=O)O)C(=O)O` was tested, and the “activity change, negative = inhibition” value was 0.133%. In the case of `CC(C)[C@@H]1NC(=O)[C@H](CCCCN)NC(=O)[C@H](Cc2c[nH]c3ccccc23)NC(=O)[C@H](Cc2ccc(O)cc2)NC(=O)[C@H](C)N(C)C(=O)[C@H](Cc2ccccc2)NC1=O`, the “activity change, negative = inhibition” value is reported as -0.755%. With `CCCC[C@]1(C2CCCC2)Cc2cc(OCC(=O)O)c(Cl)c(Cl)c2C1=O` the “activity change, negative = inhibition” value was 1.73%. With `CCCCCC[C@@H]([C@H](C)O)n1cnc2c(N)ncnc21` the “activity change, negative = inhibition” value was 0.45%. For `CCCCCCCCCCCCCCCCCCNC(=O)OC[C@@H](COP(=O)([O-])OCC[n+]1ccsc1)OC`, the “activity change, negative = inhibition” value was -0.355%.
